Results filed as inconclusive are left out. Unmarked numbers belong to inactive results. Activity calls are given as the source filed them. Unless noted, the call rests on the fitted dose curve; in most records, active means well fitted curve in the direction sought with a large enough effect in the repeat runs; inconclusive means weak or mixed curves; inactive means no such curve, though single readings can be large; an effect the other way counts as inactive or inconclusive.

Test [1] in a line: qHTS assay to identify small molecule antagonists of the estrogen related receptor (ERR) signaling pathway from Tox21 library - cell viability counter screen (AID 1224834). Further: nearly all actives have a fitted effect of over 30% in size. Further: potency means the concentration at half of the fitted maximal effect. An outline of the steps: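 Viability readout (CellTiter-Fluor fluorescence, 30 min at 37 C) multiplexed with the ERR assay; cells treated 17.5 h at 37 C with compounds delivered in DMSO.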
On the technique in general: In qHTS, concentration-response curves come from the screen itself.

The target of test [2] is Luciferin 4-monooxygenase (Photinus pyralis) (UniProt P08659). Put plainly: qHTS assay to identify small molecule inhibitors of firefly luciferase (AID 1224835). Further: nearly all actives have a fitted effect of over 25% in size. Further: potency means the concentration at half of the fitted maximal effect. On activity change, negative = inhibition: series mostly up to about 120 µM. The method, boiled down:
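Biochemical qHTS: compounds run as interplate titrations against purified firefly enzyme, with D-luciferin and ATP each at its KM concentration. Light output recorded by CCD imaging.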

The nature of test [3]: qHTS assay to identify small molecule agonists of the constitutive androstane receptor (CAR) signaling pathway - cell viability counter screen (AID 1224836). Further: series mostly up to about 92 µM; nearly all actives have a fitted effect of over 45% in size. The method, boiled down: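 HepG2-CYP2B6-hCAR, 2500 cells/well, 4 h pre-incubation; cpd 15 conc + PK11195 0.75 uM final; 23 h, 37 C/5% CO2; CellTiter-Fluor, fluorescence.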
Test [4] can be described thus: qHTS assay to identify small molecule antagonists of the constitutive androstane receptor (CAR) signaling pathway - cell viability counter screen (AID 1224837). Further: series mostly up to about 92 µM; nearly all actives have a fitted effect of over 45% in size. An outline of the steps: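 Fluorescence from CellTiter-Fluor served as the viability signal. Human hepatoma HepG2 cells stably bearing hCAR and CYP2B6-2.2kb received compound plus CITCO (50 nM final) for 23 hr.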

Test [5] in a line: qHTS assay to identify small molecule agonists of the estrogen related receptor signaling pathway with the pleiotropic PPARgamma coactivator (PGC) (AID 1224823). An outline of the steps: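 Cell-based luciferase assay in the NTP-supplied PGC/ERR line, 2,000 cells/well; 18 h compound exposure at 37 C, luminescence after One-Glo.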
In test [6] the target is Nuclear receptor subfamily 1 group I member 3 (Homo sapiens) (UniProt Q14994). The test is described as follows: qHTS assay to identify small molecule antagonists of the constitutive androstane receptor (CAR) signaling pathway (AID 1224838).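 Further: HepG2 cells stably expressing hCAR with CYP2B6 luciferase reporter stimulated by CITCO; nearly all actives have a fitted effect of over 40% in size.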 The method, boiled down:
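Quantitative HTS in double-stable HepG2-CYP2B6-hCAR cells. After 4 h plating, cells get compound (15 concentrations) and CITCO at 50 nM final, incubate 24 h at 37 C, then ONE-Glo luminescence is read.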

Test [7] is described as follows: qHTS assay to identify small molecule antagonists of the estrogen related receptor signaling pathway with the pleiotropic PPARgamma coactivator (PGC) from Tox21 10K library - cell viability counter screen (AID 1224840; active means well fitted cell-killing curve with a large enough effect in the repeat runs, not every such curve was filed as active; further: nearly all actives have a fitted effect of over 40% in size). The method, boiled down: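 Compounds in DMSO, alongside positive and negative controls, were pinned onto PGC/ERR cells (2,000 per well). Exposure lasted 17.5 hours at 37 C, followed by a 30-minute CellTiter-Fluor incubation and fluorescence reading.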

Test [8] is described as follows: qHTS assay to identify small molecule antagonists of the estrogen related receptor signaling pathway with the pleiotropic PPARgamma coactivator (PGC) from Tox21 10K library (AID 1224841; call rule not given here; further: actives are mostly falling curves and most rising ones were filed inactive; nearly all actives have a fitted effect of over 50% in size; further: potency means the concentration at half of the fitted maximal effect; on activity, negative = inhibition: series mostly up to about 92 µM). The method, boiled down:
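Compound exposure ran 18 hours at 37 C in PGC/ERR cells (2,000/well) that had first rested 6 hours in a 37 C/5% CO2 incubator. Luciferase activity was then detected with One-Glo after a 30-minute room-temperature step.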

Test [9] is described as follows: qHTS assay to identify small molecule agonists of the estrogen related receptor signaling pathway with the pleiotropic PPARgamma coactivator (PGC) from Tox21 10K library (AID 1224842). Further: nearly all actives have a fitted effect of over 15% in size. The method, boiled down: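 PGC/ERR reporter cell line, 2,000 cells per well, incubated 6 h at 37 C before 23 nL compound in DMSO was added. After 18 h at 37 C, One-Glo luminescence read following 30 min at room temperature.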

In test [10] the target is Nuclear receptor subfamily 1 group I member 3 (Homo sapiens) (UniProt Q14994). Put plainly: qHTS assay to identify small molecule agonists of the constitutive androstane receptor (CAR) signaling pathway (AID 1224839). Further: nearly all actives have a fitted effect of over 15% in size. Further: potency means the concentration at half of the fitted maximal effect.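 On activation: HepG2 cells stably carrying human CAR and a CYP2B6 luciferase reporter; series mostly up to about 92 µM.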 The method, boiled down:
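HepG2-CYP2B6-hCAR cells, 2500/well, 4 h pre-incubation; compounds 15 conc.; PK11195 0.75 uM final; 24 h, 37 C/5% CO2; ONE-Glo luciferase read.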
On the % scale 0 is the no-effect control and ±100 the full control effect.

Nuclear receptor subfamily 1 group I member 3 (Homo sapiens), sequence (Q14994 whole entry, looked up): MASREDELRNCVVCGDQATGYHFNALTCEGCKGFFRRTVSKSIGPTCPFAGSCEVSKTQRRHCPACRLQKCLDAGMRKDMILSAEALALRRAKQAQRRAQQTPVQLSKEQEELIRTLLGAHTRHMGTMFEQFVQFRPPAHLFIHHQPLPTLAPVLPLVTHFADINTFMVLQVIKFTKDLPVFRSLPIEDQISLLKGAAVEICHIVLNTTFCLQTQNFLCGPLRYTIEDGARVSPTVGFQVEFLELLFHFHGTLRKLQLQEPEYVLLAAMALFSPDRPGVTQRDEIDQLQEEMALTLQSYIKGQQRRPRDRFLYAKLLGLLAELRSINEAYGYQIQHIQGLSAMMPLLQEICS
Luciferin 4-monooxygenase (Photinus pyralis), sequence (P08659 whole entry, looked up): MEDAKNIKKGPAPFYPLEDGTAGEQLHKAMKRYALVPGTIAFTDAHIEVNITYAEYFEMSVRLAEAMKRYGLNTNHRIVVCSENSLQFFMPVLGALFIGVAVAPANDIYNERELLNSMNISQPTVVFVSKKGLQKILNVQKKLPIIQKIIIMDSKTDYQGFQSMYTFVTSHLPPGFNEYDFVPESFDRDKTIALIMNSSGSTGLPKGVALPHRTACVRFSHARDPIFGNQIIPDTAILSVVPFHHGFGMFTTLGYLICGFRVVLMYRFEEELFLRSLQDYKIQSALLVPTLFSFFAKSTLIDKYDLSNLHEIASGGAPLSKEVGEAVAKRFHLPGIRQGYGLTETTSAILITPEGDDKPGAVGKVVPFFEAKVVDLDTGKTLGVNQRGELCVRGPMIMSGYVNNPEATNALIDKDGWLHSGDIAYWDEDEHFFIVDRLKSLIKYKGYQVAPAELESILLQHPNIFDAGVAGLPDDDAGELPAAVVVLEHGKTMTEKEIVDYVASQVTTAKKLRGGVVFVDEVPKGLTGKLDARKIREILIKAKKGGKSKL

Turning to `CS(C)=O`, the Potency entry in [1], in test [2], in test [3] and in test [4] was “inactive” throughout.

Regarding `O=C(O)c1cccnc1Nc1cccc(C(F)(F)F)c1`, in test [5], the call was inactive. Besides, the Potency entry in test [1], in test [3], in test [4], in [6], in test [7] and in test [8] was “inactive” in each case. Further, in [9], the Potency entry is “inactive”. Moreover, in test [2], the Potency is 19.5 µM (active).

In the case of `CC(CCl)OC(C)CCl` (stereo unspecified), the Potency entry in [1], in test [2], in [3], in test [4], in [6] and in test [10] was “inactive” each time.

As to `CCCCCCCCCCCCCCCCC(=O)O`, the Potency entry in test [1], in test [2], in test [3], in test [4], in test [6] and in [10] was “inactive” throughout.

Regarding `FC(F)(Cl)C(F)(Cl)Cl`, the Potency result in [1], in test [2], in [3], in [4], in test [6] and in test [10] was “inactive” in each case.

As for `CCCCOC(=O)CC#N`, the Potency result in test [1], in test [2], in test [3], in [4], in test [6] and in test [10] was “inactive” each time.

On to `CC1(C)[C@@H]2CC[C@]3(C2)[C@@H]1C(=O)CCC3(C)C`, for which the Potency entry in test [1], in [2], in test [3], in [4], in test [6] and in test [10] was “inactive” in each case.

As for `Cc1ccc(S(=O)(=O)NC(=O)NC2CCCC2)cc1`, the Potency result in [1], in test [2], in test [3], in test [4], in test [6] and in test [10] was “inactive” each time. Further, in test [7], the Potency result was “inactive”.

In the case of `CCc1ccc(C(=O)C(C)CN2CCCCC2)cc1` (stereo unspecified), the Potency entry in [1], in test [2], in test [3], in test [4], in test [6] and in test [10] was “inactive” each time. Moreover, the Potency result in test [7] was “inactive”.

As to `Cc1nc2sccn2c(=O)c1CCN1CCC(=C(c2ccc(F)cc2)c2ccc(F)cc2)CC1`, in test [5], the call was inactive. Besides, the Potency result in [1], in [2], in [3], in test [4], in [10] and in test [7] was “inactive” in each case. Further, the Potency entry in test [9] is “inactive”.

Regarding `O=C(Nc1ccccc1)c1cc([N+](=O)[O-])ccc1Cl`, the compound was classed as inactive in [5]. Also, the Potency entry in [1], in [3], in test [4], in [6], in test [10] and in [7] was “inactive” each time. Besides, the Potency result in [9] is “inactive”. Also, the Potency in test [8] was 15.4 µM (active).

As to `O=C1CCCN1CCO`, the Potency result in test [1], in test [2], in test [3], in [4], in test [6] and in test [10] was “inactive” in each case.

Take `CCC(C(=O)O)c1ccc(N2Cc3ccccc3C2=O)cc1` (stereo unspecified): the Potency entry in test [1], in test [3], in test [4], in [6] and in [7] was “inactive” in each case. Besides, the Potency is 9.77 µM (active) in test [2] and 5.96 µM (active) in [10].

With `O=C(NC1CCN(CCc2c[nH]c3ccccc23)CC1)c1ccccc1`, the Potency entry in test [1], in test [2], in test [3], in test [4], in test [6] and in test [10] was “inactive” in each case. Moreover, in [7], the Potency entry was “inactive”.

`O=C(O)COCC(=O)O`: the Potency result in test [1], in test [2], in test [3], in test [4], in [6] and in test [10] was “inactive” each time.

As for `CCCOC(C)=O`, the Potency entry in test [1], in [2], in test [3], in test [4], in [6] and in [10] was “inactive” each time.

`Oc1ccc(Oc2ccccc2)cc1`: the Potency result in [1], in test [2], in test [3], in test [4] and in test [6] was “inactive” each time.

Regarding `Cc1c(Cl)cccc1[N+](=O)[O-]`, the Potency entry in [1], in [2], in test [3] and in [4] was “inactive” throughout.

On to `CCOc1ccccc1O`, for which the Potency result in test [1], in [2], in test [3], in test [4], in test [6] and in test [10] was “inactive” each time. The Potency result in test [7] was “inactive”.

As for `CC(=O)CC/C=C(\C)CC/C=C(\C)CC/C=C(\C)CCC=C(C)C`, the Potency entry in [1], in test [2], in test [3], in [4] and in [6] was “inactive” in each case.

Regarding `C=CCCC`, the Potency result in test [1], in test [2], in [3], in test [4], in [6] and in test [10] was “inactive” throughout. For the same compound, in [7], the Potency result was “inactive”.

Turning to `COC(=O)c1cc(Cl)ccc1[N+](=O)[O-]`, the Potency entry in test [1], in test [2], in [3], in test [4], in [6] and in test [10] was “inactive” each time. The Potency result in test [7] was “inactive”.

For `CCc1ccc2c(c1)C(=O)c1ccccc1C2=O`, the Potency entry in test [1], in [3], in [4], in test [6] and in [7] was “inactive” throughout. Also, the results for the Potency in [2] and in test [10] were 5.03 µM (active) and 27.3 µM (active), respectively.

Regarding `c1ccc(CN(Cc2ccccc2)Cc2ccccc2)cc1`, the Potency result in test [1], in [2], in [3], in [4], in [6] and in [10] was “inactive” each time. For the same compound, the Potency result in [7] is “inactive”.

On to `CC1=C(C)C(=O)C(CCCCC#CCCCC#CCO)=C(C)C1=O`, for which the call in [5] was inactive. The Potency in test [1] was 23.7 µM (active). Also, the Potency entry in test [2], in test [3], in test [4], in test [6], in test [7] and in test [9] was “inactive” each time.

Regarding `CC(=O)c1ccc(Cl)c(Cl)c1Cl`, the Potency result in test [1], in [2], in test [3], in [4], in [6] and in test [10] was “inactive” each time.

Consider `NC(=O)c1ccccc1`, for which the Potency result in test [1], in test [2], in test [3], in [4], in [6] and in [10] was “inactive” throughout.

Consider `O=C(O)c1ccccc1-n1cc(C(=O)O)c(=O)c2cc(Nc3c(F)cc(F)cc3Cl)c(Cl)cc21`, for which the Potency entry in test [1], in test [2], in test [3], in test [4], in [6] and in test [10] was “inactive” in each case. Also, the Potency result in test [7] was “inactive”.

For the compound `O=C(O)c1ccc2c(c1)nc(C(=O)NC1CCN(C3CC3)CC1)n2Cc1cc(-c2ccc(Cl)s2)on1`, the viability change, negative = cytotoxic is -4.05% [at 19 µM] in test [1], 0.0204% [at 19 µM] in [3] and -11.5% [at 19 µM] in test [7]. Further, the activity change, negative = inhibition in test [2] is -1.8% [at 23.6 µM]. Further, the activity change, negative = cytotoxicity in test [4] was 10.8% [at 19 µM]. For the same compound, the activity, negative = inhibition in test [6] was 19.9% [at 19 µM]. For the same compound, in [10], the activation is -1.53% [at 19 µM].

As to `O=C(Cl)c1cc(Cl)cc(Cl)c1`, the Potency result in test [1], in test [2], in test [3], in [4], in [6] and in test [10] was “inactive” each time. In addition, the Potency result in test [7] was “inactive”.

Source of the values: PubChem BioAssay (Tox21).
